Experimental data as given in PubChem BioAssay AID588651 (The Scripps Research Institute Molecular Screening Center, 2011).
Active and inactive are the calls of the source. No stated cut-off is given here; in the data, active means inhibition above about 65%; inactive means the rest.

Test system: Antitargets
Experiment: Fam108b inhibition by ABPP, late-stage follow-up, biochemical, gel-based ABPP, recombinant soluble Fam108b, HTS hits, complex proteome (AID 588651);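 further: Fam108b spiked into mouse brain membrane proteome; tested at 20 µM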
Settings: FP-rhodamine labeling in proteome

| SMILES | outcome |
| --- | --- |
| CCOc1cc(/C=C2\C(=O)N(c3nc(-c4ccc(Br)cc4)cs3)N=C2c2ccccc2)ccc1O | active |
| COc1ccc(-c2csc3nc(-c4ccccc4OC)oc(=O)c23)cc1 | inactive |
| COc1cccc(C=NNC(=O)c2[nH]c(C)c(C(=O)NN=Cc3cccc(OC)c3O)c2C)c1O | active |
| COc1cc2c(cc1NC(=O)Nc1ccccc1)oc1ccccc12 | inactive |
| CSC[C@@H]1NC(=S)N(c2ccc(C)cc2)C1=O | inactive |
| O=c1oc(-c2ccccc2F)nc2scc(-c3ccccc3)c12 | inactive |
| O=C1c2ccccc2-c2onc3ccc(NCCCn4ccnc4)c1c23 | inactive |
| CCN(CC)S(=O)(=O)c1cc(NC(=O)COC(=O)c2sc3ccccc3c2Cl)ccc1C | inactive |
| Cc1cc(NN=Cc2c(O)ccc3ccccc23)nc(-c2ccccc2O)n1 | inactive |
| O=S(=O)(c1cc(O)ccc1O)c1cccc2c(S(=O)(=O)c3cc(O)ccc3O)cccc12 | inactive |
| Cc1ccc(S(=O)(=O)N=C2C=C(Sc3ncn[nH]3)C(=O)c3ccccc32)cc1 | inactive |
| O=C1C(SCCO)=C(SCCO)C(=O)c2ccccc21 | inactive |
| O=C(Nc1ccc2[nH]c(=S)sc2c1)Nc1ccccc1F | inactive |
| O=C(Nc1ccc(-c2csc(Nc3cccc(C(F)(F)F)c3)n2)cc1)c1cccc(C(F)(F)F)c1 | inactive |
| O=[N+]([O-])c1ccc(NN=Cc2ccccc2O)cc1 | inactive |
| Cn1c2ccccc2c2cc(C=NNC(=O)c3cc(O)ccc3O)ccc21 | inactive |
| COc1ccc(/C=C/C(=O)OCC(=O)Nc2cccc(Oc3ccccc3)c2)c(OC)c1 | inactive |
| Cc1cc(C(C#N)c2ccc(Cl)cc2)c(Cl)cc1NC(=O)c1cc(I)cc(I)c1O (stereo not drawn) | inactive |
